Bioassay records as filed in PubChem BioAssay.
The list is not random: actives were taken first. Their share in the collection is about 2.6%.
PABP polyA inh: blocks human PABP binding to poly(A) RNA; AID 2014; calls only at 35 µM; hit rate 1% among 290,000; fluorescence polarization;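 also: calls also rest on retests at 20 µM and on dose response follow-up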
eIF4H FP inh: inhibitors of RNA binding by human eIF4H. Q15056. eIF4H fluorescence polarization binding assay. inhibition, % at 35 µM. hit rate 0.94% among 290,000;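 also: calls also rest on retests at 20 µM and on dose response follow-up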
PHOSPHO1 block: inhibitors of human PHOSPHO1 phosphatase. Q8TCT1. recombinant PHOSPHO1, absorbance phosphatase assay. inhibition, % at 13.3 µM. hit rate 1.1% among 290,000; in the data active = inhibition above about 60%
PABP1 MLLE inh: inhibitors of microRNA-mediated deadenylation, human PABP1 MLLE binding. inhibition, % at 20 µM. AID 588489. P11940. hit rate 0.36% among 360,000. GST-MLLE / FITC-PAM2 fluorescence polarization; in the data active = inhibition above about 35%, passing the limit was not always enough;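 also: plate controls were DMSO wells with GST-MLLE for no effect and wells lacking GST-MLLE protein for full effect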
ABCB6 inh 2: blocks the human ABCB6 transporter; Q9NP58; K562-ABCB6 porphyrin accumulation, flow cytometry, 1 h; stronger effect = lower value; fluorescence ratio to DMSO, % at 10 µM; hit rate 0.19% among 360,000;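 active = fluorescence ratio to DMSO below 75%, the collection mean minus 3 SD; inconclusive = too few cells collected in the well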;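 also: signal is porphyrin accumulated inside mitochondria; 100% equals median channel fluorescence of DMSO control wells; lower ratio means ABCB6 inhibition with less porphyrin fluorescence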
Target sequence (Q9NP58 whole entry, looked up): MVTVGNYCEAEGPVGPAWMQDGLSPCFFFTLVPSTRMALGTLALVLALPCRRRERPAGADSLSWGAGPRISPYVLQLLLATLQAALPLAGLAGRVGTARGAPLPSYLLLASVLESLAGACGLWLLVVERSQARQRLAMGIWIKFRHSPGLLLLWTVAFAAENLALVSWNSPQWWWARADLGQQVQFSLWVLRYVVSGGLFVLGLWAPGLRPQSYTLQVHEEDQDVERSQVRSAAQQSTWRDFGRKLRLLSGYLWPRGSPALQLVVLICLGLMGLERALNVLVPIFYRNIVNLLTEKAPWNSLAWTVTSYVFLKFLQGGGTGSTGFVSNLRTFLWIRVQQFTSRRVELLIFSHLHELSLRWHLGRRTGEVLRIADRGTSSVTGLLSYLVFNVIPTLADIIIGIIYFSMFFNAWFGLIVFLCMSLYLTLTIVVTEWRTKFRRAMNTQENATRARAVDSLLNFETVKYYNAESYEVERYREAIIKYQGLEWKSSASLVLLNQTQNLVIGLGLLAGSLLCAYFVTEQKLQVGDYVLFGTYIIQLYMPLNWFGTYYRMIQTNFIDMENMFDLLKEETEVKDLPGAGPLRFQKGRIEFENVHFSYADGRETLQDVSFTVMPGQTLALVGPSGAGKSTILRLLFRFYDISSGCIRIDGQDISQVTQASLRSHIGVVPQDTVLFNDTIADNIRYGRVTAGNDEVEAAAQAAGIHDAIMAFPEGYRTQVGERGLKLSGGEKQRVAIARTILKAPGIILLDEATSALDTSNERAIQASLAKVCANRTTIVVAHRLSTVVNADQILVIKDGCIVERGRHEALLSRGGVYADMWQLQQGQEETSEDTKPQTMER
AI-2 QS modul: modulators of Vibrio harveyi AI-2 quorum sensing system. Vibrio harveyi JMH597 AI-2 luminescence/OD600 ratio, 9 h; stronger effect = lower value; strain lacks LuxN and CqsS sensors; 0 = neutral-control median. activity change, % at 7.5 µM. hit rate 0.4% among 300,000; in the data active = activity change below about -75%, passing the limit was not always enough; inconclusive = no clear call, values can overlap the other calls;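 also: luminescence divided by OD600 gain over 9 h not by final OD600 alone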
Numbers without * were called inactive; i = inactive; ? = inconclusive; / = not tested or not shown; + = active, no number. Unless noted, no rule for the calls is given here.

SMILES | PABP polyA inh | eIF4H FP inh | PHOSPHO1 block | PABP1 MLLE inh | ABCB6 inh 2 | AI-2 QS modul
Cc1cc(O)c(C(C)C)cc1N=C1CSC(=O)N1 | i | 3 | 87* | 32 | 86 | -5
O=C(NC(=S)Nc1cccc2c(O)cccc12)c1ccco1 | + | 66* | 2 | 25 | 112 | 28
CC1(C)CC2(OC2c2ccccc2[N+](=O)[O-])C(=O)c2ccccc21 (stereo not given) | / | / | / | 5 | 97 | /
Cc1cc(N)n2nc(C)c(-c3ccc(Cl)cc3)c2n1 | i | 6 | 17 | 6 | 99 | 5
C=CCN(C(=O)Cn1c(C(=O)OC)cc2oc(C)cc21)c1ccccc1 | i | -1 | 74* | -5 | 98 | 7
CC(=O)c1cccc(-c2ccnc3c2CC(C(=O)Nc2cccc(OC(F)(F)F)c2)O3)c1 (stereo not given) | / | / | / | -5 | 99 | /
O=C(CCCn1c(=S)[nH]c2cc3c(cc2c1=O)OCO3)N1CCN(c2ccccc2)CC1 | i | -4 | 69* | -42 | 99 | -6
CCCNC(=O)C1(C)CCCN(C(=O)c2cc(C)nn2C(C)(C)C)C1 (stereo not given) | / | / | / | -2 | 96 | /
FC(F)(F)c1cccc(CNC(=S)Nc2ccccc2)c1 | i | -2 | 62* | -28 | 91 | 8
COc1ccc(NC(=O)C2c3ccccc3OCC(=O)N2CC(F)(F)F)cc1 (stereo not given) | / | / | / | / | 107 | /
O=C(O)C[C@@H]1C(=O)O[C@@H]2C(COC(=O)c3cc(O)c(O)c(O)c3)O[C@@H](OC(=O)c3cc(O)c(O)c(O)c3)[C@@H](OC(=O)c3cc(O)c(O)c4c3[C@H]1[C@H](O)C(=O)O4)[C@H]2OC(=O)c1cc(O)c(O)c(O)c1 (stereo not given in full) | + | 87* | 0 | / | / | /
Cc1cc(C(=O)CSc2nnc(-c3ccncc3)n2-c2ccccc2)c(C)n1C | + | 120* | 77* | -41 | 103 | 32
CC(C)C(=O)NC(c1ccccc1)c1cc([N+](=O)[O-])c2cccnc2c1O (stereo not given) | i | 13 | -2 | 1 | 95 | 8
COCCNC(=O)[C@@H]1CSC2c3ccc(OC)c(OC)c3C(=O)N21 (stereo not given in full) | i | -2 | / | 24 | 91 | -2
CCC1(C)Cc2ccccc2/C(=C/C(=O)N2CCCCC2)N1 (stereo not given) | + | 30 | 26 | 24 | 111 | 24
Oc1ccc(/C=N/Nc2ccc(C(F)(F)F)cn2)cc1 | i | 6 | -21 | 7 | 104 | 19
COC(=O)C1=C(C)N(c2ccc(OC)cc2)C(=O)/C1=C\c1cccs1 | + | + | -3 | -9 | 103 | 9
CC(C)c1ccc(NS(=O)(=O)c2ccc3c(c2)NC(=O)CO3)cc1 | i | -10 | 48 | 2 | 101 | -85*
COc1ccc(-c2cc(-c3n[nH]c(=S)n3-c3ccccc3OC)[nH]n2)cc1 | i | 1 | 67* | -41 | 107 | 11
CCOC(=O)C1=CCN(S(=O)(=O)c2ccccc2Br)C1c1ccccc1 (stereo not given) | / | / | / | -1 | 93 | /
CC(C)c1nnc(N2C(=O)c3oc4ccccc4c(=O)c3C2c2ccco2)s1 (stereo not given) | i | 3 | -6 | -35 | 99 | 5
CN(C)CCN1CCN(C2CN(CCc3ccccc3)S(=O)(=O)C2)CC1 (stereo not given) | / | / | / | 12 | 95 | /
O=C(NCc1cccs1)c1ccc2sc(COCCO)nc2c1 | / | / | / | 4 | 100 | /
CCc1nc2c(OCc3ccc(C(F)(F)F)cc3)cccn2c1N(C)C(=O)c1ccc(C)cc1 | / | / | / | 5 | 91 | /
COc1cccc(-c2cc(NC=O)c3ncc(-c4ccc(C(C)=O)cc4)n3c2)c1 | / | / | / | -16 | 97 | /
SMILES | PABP polyA inh | eIF4H FP inh | PHOSPHO1 block | PABP1 MLLE inh | ABCB6 inh 2 | AI-2 QS modul
Cc1ccc(S(=O)(=O)c2c(N)n(/N=C/c3ccco3)c3nc4ccccc4nc23)cc1 | + | 69* | 1 | -17 | 104 | 40
CC1(C(=O)NS(=O)(=O)c2ccccc2)CCN1C(=O)Cc1ccccc1 (stereo not given) | / | / | / | -6 | 98 | /
COC(=O)COC(=O)c1ccc(-n2nnnc2SC)cc1 | i | -7 | -16 | 10 | 95 | 15
CCCOc1ccc(-c2csc3nc[nH]c(=O)c23)cc1 | i | -2 | 44 | -4 | 90 | 4
Cc1ccc(C(=O)NNC(=O)Cc2cccs2)cc1 | i | 4 | -7 | -19 | 94 | 4
COc1ccc(NC(=S)NC(NC(=O)c2ccccc2Cl)C(Cl)(Cl)Cl)c([N+](=O)[O-])c1 (stereo not given) | i | 0 | 9 | 39* | 94 | 6
CCCc1nc2sc3c(SCC(=O)NCc4ccco4)ncnc3c2c2c1CCC2 | + | 78* | -4 | 10 | 97 | 9
O=C(NC(=S)Nc1ccc(CN2CCOCC2)cc1)c1ccc([N+](=O)[O-])cc1 | i | -5 | -1 | 52* | 99 | 30
CCn1c2ccccc2c2cc(N)ccc21 | + | 72* | 5 | -25 | 101 | 20
NC(=O)c1ccsc1NC(=O)CSc1nc2ccccc2c(=O)n1CCCO | i | 1 | -14 | 51* | 78 | 17
O=C(CCn1c(=S)[nH]c2cc3c(cc2c1=O)OCO3)N1CCc2ccccc2C1 | i | -4 | 66* | / | / | -11
Cc1[nH]c2ccccc2c1/C=N/Nc1cccc(C(=O)O)c1 | i | 7 | 61* | -18 | 96 | -1
O=C(O)CCN1C(=O)C(=C2CCCCCC2)SC1=S | i | -7 | -8 | 45* | 99 | 8
FC(F)(F)c1ccc2c(c1)C1C=CCC1C(c1ccncc1)N2 (stereo not given) | i | 24 | 28 | -3 | 99 | 23
O=S(=O)(NC1CC1)c1ccc(S(=O)(=O)N2CCC3(CC2)OCCO3)cc1 | i | -6 | 16 | -3 | 95 | -3
Cc1cc(C)cc(N2C(=O)CC(Sc3ccccc3C(=O)O)C2=O)c1 (stereo not given) | i | -4 | -14 | 41* | 97 | 29
S=c1[nH]nc(-c2ccc3ccccc3n2)n1-c1ccc(Cl)cc1 | i | -2 | 1 | -32 | 108 | 19
CCCn1c(=O)c2ccccc2n2c(SCC(=O)c3cc(C)n(CC4CCCO4)c3C)nnc12 (stereo not given) | i | 1 | 66* | / | / | /
COc1ccc(CCCC(=O)N/N=C/c2ccccc2OC)cc1 | + | + | -25 | 5 | 98 | 16
[O-]/C(=C(\C(=S)Nc1cccc2ccccc12)[n+]1ccccc1)c1ccc2c(c1)OCCO2 | i | 6 | 85* | 15 | 101 | 13
CCCCNC(=O)C1(C)CCN1C(=O)c1ccc(OC)c(C(F)(F)F)c1 (stereo not given) | / | / | / | 11 | 99 | /
